{"source": "PubChem BioAssay AID492952", "about": "(Southern Research Specialized Biocontainment Screening …, 2010)", "note": "About 1,500 (65%) of roughly 2,300 compounds were called active. How the calls were made is not given here. So high a share suggests a set chosen from earlier hits. This is one part of the list. Entries with a potency or affinity are not part of this list.", "data": [{"test": "replicating M. tuberculosis growth inhibition, dose response, non-replicating M. tuberculosis project, H37Rv (AID 492952);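 further: Mycobacterium tuberculosis grown in culture; growth inhibition read after a week of incubation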", "settings": "series mostly up to 50 µM", "values": [{"compound": "CC(C)N1CCc2c(sc(NC(=O)CCS(=O)(=O)c3ccccc3)c2C#N)C1", "outcome": "inactive"}, {"compound": "N=C1/C(=C\\c2coc3ccccc3c2=O)C(=O)N=C2SC=CN12", "outcome": "inactive"}, {"compound": "CSC1=NSC2=NC(=O)/C(=C\\c3cccs3)C(=N)N12", "outcome": "inactive"}, {"compound": "COc1ccc(C(=O)CC(=O)C(=O)NCCc2cccc(C)c2)cc1", "outcome": "inactive"}, {"compound": "O=C(CCSc1ccc(Cl)cc1)Nc1cccnc1", "outcome": "inactive"}, {"compound": "c1cncc(-c2noc(CC3CCCCC3)n2)c1", "outcome": "inactive"}, {"compound": "CC[n+]1c(/C=C(\\C)Nc2ccccc2)sc2ccccc21", "outcome": "inactive"}, {"compound": "Cc1nnc(C)n1/N=C/c1cc(Br)cc(Br)c1O", "outcome": "inactive"}, {"compound": "COc1cc(C2C3=C(CC(C)(C)CC3=O)OC(N)=C2[N+](=O)[O-])ccc1O", "note": "(stereo unspecified)", "outcome": "inactive"}, {"compound": "CCOC(=O)CC(NS(=O)(=O)Cc1ccccc1)c1ccc(C)cc1", "note": "(stereo unspecified)", "outcome": "inactive"}, {"compound": "COc1cccc(NC(=O)c2ccc(C(=O)c3ccccc3)o2)c1", "outcome": "inactive"}, {"compound": "CCOc1ccc(NC(=O)c2nnn(CC(=O)Nc3ccccc3OC)c2N)cc1", "outcome": "inactive"}, {"compound": "COc1ccc(NC(=O)c2nc3ccccc3s2)cc1", "outcome": "inactive"}, {"compound": "COC(=O)COc1ccc(S(=O)(=O)N2CCN(c3ccccc3F)CC2)cc1", "outcome": "inactive"}, {"compound": "O=S(=O)(c1ccc(OCC2CO2)cc1)c1ccc(OCC2CO2)cc1", "note": "(stereo unspecified)", "outcome": "inactive"}, {"compound": "Cc1ccc(CC(=O)N2CCN(c3ccc([N+](=O)[O-])cc3)CC2)cc1", "outcome": "inactive"}, {"compound": "O=C(Nc1ccc(N2CCN(C(=O)c3ccco3)CC2)c(Cl)c1)c1cccs1", "outcome": "inactive"}, {"compound": "O=C(NNC(=O)c1cccs1)c1ccc(Br)o1", "outcome": "inactive"}, {"compound": "O=C(c1cccs1)N1CCN(c2ccc(Cl)cc2)CC1", "outcome": "inactive"}, {"compound": "Cc1nc2ccc(OC(=O)c3ccccc3)cc2s1", "outcome": "inactive"}, {"compound": "Cc1ccc(-c2nnc(-c3ccccc3)o2)cc1", "outcome": "inactive"}, {"compound": "O=C(COC(=O)CCC(=O)c1ccc(F)cc1)Nc1ccc(F)cc1F", "outcome": "inactive"}, {"compound": "O=C(NNC(=O)c1ncc(Cl)c(Cl)c1Cl)c1ccc(F)cc1", "outcome": "inactive"}, {"compound": "O=C1c2ccccc2CC1Sc1nnc(-c2ccncc2)o1", "note": "(stereo unspecified)", "outcome": "inactive"}, {"compound": "O=C(Nc1ccc(Cl)cc1Cl)c1cccc(N2C(=O)C=CC2=O)c1", "outcome": "inactive"}, {"compound": "C/C(=N\\NC(=O)c1cccc(Cl)c1)C1C(=O)c2ccccc2C1=O", "outcome": "inactive"}, {"compound": "CCOc1ccccc1NC(=O)COn1nnc2ccc(Cl)cc21", "outcome": "inactive"}, {"compound": "O=S(=O)(CCN1CCN(c2ccccn2)CC1)c1ccc(Cl)cc1Cl", "outcome": "inactive"}, {"compound": "CC(=O)c1ccc(-c2nnc(CCC(=O)N(C)Cc3cccc4cnccc34)o2)s1", "outcome": "inactive"}, {"compound": "O=C(COc1cccc2ccccc12)Nc1ccc(Cl)cc1C(=O)O", "outcome": "inactive"}, {"compound": "CCOC(=O)c1csc(COc2ccccc2Cl)n1", "outcome": "inactive"}, {"compound": "CCOc1cccc2cc(C(=O)NC(C)c3ccccc3)c(=N)oc12", "note": "(stereo unspecified)", "outcome": "inactive"}, {"compound": "N=c1oc2ccc(Cl)cc2cc1C(=O)NC1CCCCCC1", "outcome": "inactive"}, {"compound": "O=C(Nc1nccs1)c1ccc(COc2ccc(Cl)cc2)o1", "outcome": "inactive"}, {"compound": "CCOC(=O)C(=O)Cc1nc2ccccc2s1", "outcome": "inactive"}, {"compound": "CCOC(=O)NC(=O)COC(=O)CCCSc1nc2ccccc2s1", "outcome": "inactive"}, {"compound": "CCNC(=O)NC(=O)C(C)OC(=O)CCCSc1nc2ccccc2s1", "note": "(stereo unspecified)", "outcome": "inactive"}, {"compound": "CC(C)CNc1nc(=S)nc(N(C)C)[nH]1", "outcome": "inactive"}, {"compound": "COc1ccc(S(=O)(=O)NCc2ccc3c(c2)cc(C)n3C)cc1", "outcome": "inactive"}, {"compound": "CC(NC(=O)OCc1ccccc1)c1ccccc1", "note": "(stereo unspecified)", "outcome": "inactive"}, {"compound": "CCOC(=O)c1c(-c2ccccc2)csc1NC(=O)CCN1CCOCC1", "outcome": "inactive"}, {"compound": "COc1ccc2cc(C(=O)NCc3ccccc3CN3CCCC3)ccc2c1", "outcome": "inactive"}, {"compound": "CCCCn1nnc(NC(=O)COc2ccc(Cl)c(C)c2)n1", "outcome": "inactive"}, {"compound": "O=c1c2c([N+](=O)[O-])cc([N+](=O)[O-])cc2nc2ccccn12", "outcome": "inactive"}, {"compound": "COc1cc(Cl)cc(/C=N/NC(N)=O)c1O", "outcome": "inactive"}, {"compound": "CCSc1nc(O)c(C2OC(=O)c3c2ccc(OC)c3OC)c(=O)n1-c1ccccc1", "note": "(stereo unspecified)", "outcome": "inactive"}, {"compound": "NCCNc1ccc([N+](=O)[O-])c2cccnc12", "outcome": "inactive"}, {"compound": "C/C(=N/NC(=O)c1ccco1)c1ccc(Br)s1", "outcome": "inactive"}, {"compound": "C/C(=N\\NC(=O)c1ccco1)c1cc(Cl)sc1Cl", "outcome": "inactive"}, {"compound": "Cc1cccnc1NC(=O)COc1ccc2oc3c(c2c1)CCCC3", "outcome": "inactive"}, {"compound": "CCOC(=O)N1CCN(c2cc(C)c([N+](=O)[O-])cc2F)CC1", "outcome": "inactive"}, {"compound": "Cc1ccc(NC(=O)c2noc(C(C)C)c2[N+](=O)[O-])cc1", "outcome": "inactive"}, {"compound": "O=c1ccn(-c2ccccc2)[nH]1", "outcome": "inactive"}, {"compound": "Cc1ccnc(-n2sc3ccccc3c2=O)n1", "outcome": "inactive"}, {"compound": "COc1ccc(OCc2n[nH]c(=S)o2)cc1", "outcome": "inactive"}, {"compound": "O=c1oc(-c2ccccc2[N+](=O)[O-])nc2ccccc12", "outcome": "inactive"}, {"compound": "C=CC(=O)Oc1ccc(N2Cc3ccccc3C2=O)cc1", "outcome": "inactive"}, {"compound": "CN1CCN(Cc2cc(C(C)(C)C)c(O)c(C(C)(C)C)c2)CC1", "outcome": "inactive"}, {"compound": "CCCn1c(O)c(N=NC(=O)c2ccco2)c2ccccc21", "outcome": "inactive"}, {"compound": "CCCN1C(=O)SC(CC(=O)Nc2ccccc2)C1=O", "note": "(stereo unspecified)", "outcome": "inactive"}, {"compound": "CCCCn1c(N)c(-c2nc3ccccc3o2)c2c([N+](=O)[O-])nn(CC)c(=O)c21", "outcome": "inactive"}, {"compound": "C/C(=N\\NC(=O)c1ccccc1)c1nc2ccccc2n1C", "outcome": "inactive"}, {"compound": "Cc1cc(C)c(OCC(=O)Nc2nnc(-c3ccco3)o2)c(C)c1", "outcome": "inactive"}, {"compound": "Cc1cccc(CSc2nnc(-c3ccco3)o2)c1", "outcome": "inactive"}, {"compound": "CN(/N=C/c1ccc([N+](=O)[O-])o1)c1ccccc1", "outcome": "inactive"}, {"compound": "CC1=CN2C(=N)/C(=C/c3ccc([N+](=O)[O-])o3)C(=O)N=C2S1", "outcome": "inactive"}, {"compound": "Cc1cc(C)n(-c2ccc(C(=O)OCC(=O)Nc3cc(Cl)ccc3[N+](=O)[O-])cc2)n1", "outcome": "inactive"}, {"compound": "COC(=O)C1=C(C)N(CC2CC2)C(=NCc2cccc(Cl)c2)N[C@H]1c1ccccc1", "outcome": "inactive"}, {"compound": "CCCC(C)C(=O)Nc1ccc(Cl)cn1", "note": "(stereo unspecified)", "outcome": "inactive"}, {"compound": "CC(C(=O)OCC(=O)c1ccccc1)N1C(=O)C2C3CCC(C3)C2C1=O", "note": "(stereo unspecified)", "outcome": "inactive"}, {"compound": "CC(Cc1ccccc1Sc1ccccc1)N(C)C", "note": "(stereo unspecified)", "outcome": "inactive"}, {"compound": "Cc1ccc(-c2ccc(/C=N/NC(=O)CN3CCCC3)o2)cc1Cl", "outcome": "inactive"}, {"compound": "CN1CCN(/N=C/c2ccc(-c3ccc([N+](=O)[O-])cc3Cl)o2)CC1", "outcome": "inactive"}, {"compound": "COc1ccc(Cl)cc1N=Cc1c(O)c2ccccc2oc1=O", "outcome": "inactive"}, {"compound": "COc1ccccc1-n1c(=O)oc2ccc(Cl)cc2c1=O", "outcome": "inactive"}, {"compound": "O=C(N[C@@H]1C[C@H]2CC[C@@H]1C2)c1ccco1", "outcome": "inactive"}, {"compound": "O=C(N/N=C\\c1ccccc1OCc1ccccc1)c1ccco1", "outcome": "inactive"}, {"compound": "Cc1ccc(C(=O)NCCOc2cccc(C)c2)cc1", "outcome": "inactive"}, {"compound": "CCCCNC(=O)N1CCc2ccccc2C1", "outcome": "inactive"}, {"compound": "CCN1CCN(C(=O)CN(Cc2ccccc2)S(C)(=O)=O)CC1", "outcome": "inactive"}, {"compound": "O=C1CC(N2CCN(Cc3ccccc3)CC2)C(=O)N1CCc1ccccc1", "note": "(stereo unspecified)", "outcome": "inactive"}, {"compound": "O=C(NCc1ccccc1CN1CCCC1)c1cc2ccccc2o1", "outcome": "inactive"}, {"compound": "O=C(CCS(=O)(=O)Cc1ccccc1)Nc1ncc([N+](=O)[O-])s1", "outcome": "inactive"}, {"compound": "O=C(N/N=C/c1c(O)ccc2ccccc12)c1ccc(Br)o1", "outcome": "inactive"}, {"compound": "CCCCN(C)C(=O)c1cc2cc3ccc(OC)cc3nc2s1", "outcome": "inactive"}, {"compound": "O=C(CNC(=O)c1ccccc1F)OCc1csc(-c2ccccc2)n1", "outcome": "inactive"}, {"compound": "O=C(NCC1CCCCC1)c1ccco1", "outcome": "inactive"}, {"compound": "CCCOC(=O)c1ccc(OC(=O)c2ccco2)cc1", "outcome": "inactive"}, {"compound": "C/C(=N/NC(=O)c1cccc(C)c1)c1c(O)cc(C)oc1=O", "outcome": "inactive"}, {"compound": "COc1cccc(NC(=O)c2ccc(-c3ccc([N+](=O)[O-])cc3)o2)c1", "outcome": "inactive"}, {"compound": "O=C(Nc1ncc([N+](=O)[O-])s1)c1cccs1", "outcome": "inactive"}, {"compound": "O=C1/C(=C\\c2ccco2)SC(=S)N1c1ccc(O)cc1", "outcome": "inactive"}, {"compound": "O=C(NNC1=C(C(=O)C(F)(F)F)CCC1)c1ccccc1Cl", "outcome": "inactive"}, {"compound": "Cc1ccccc1C(=O)NNc1ccc([N+](=O)[O-])cc1", "outcome": "inactive"}, {"compound": "Cc1c(Cl)cccc1NC(=O)C1COc2ccccc2O1", "note": "(stereo unspecified)", "outcome": "inactive"}, {"compound": "O=C(COc1ccc2ccccc2c1)N1CCCC1", "outcome": "inactive"}, {"compound": "O=C(c1cccc2cccc(O)c12)N1CCCCC1", "outcome": "inactive"}, {"compound": "Cc1ccc(C(=O)N/N=C/c2cccc3ccccc23)cn1", "outcome": "inactive"}, {"compound": "CCN(CC)CCSc1nnc2c3cc(C)ccc3n(Cc3ccccc3)c2n1", "outcome": "inactive"}, {"compound": "Cc1ccc(NC(=O)C2CC2c2ccccc2)cc1", "note": "(stereo unspecified)", "outcome": "inactive"}, {"compound": "O=C(CCSc1nnc(-c2ccncc2)o1)Nc1cccc(Cl)c1", "outcome": "inactive"}, {"compound": "Cc1nnc(SCCC(=O)Nc2ccc(Cl)cc2)o1", "outcome": "inactive"}, {"compound": "N#Cc1ccc(CSc2nnc(-c3cccnc3)o2)cc1", "outcome": "inactive"}, {"compound": "CCOC(=O)CN1NC2(CCC(C)CC2)NC1=S", "note": "(stereo unspecified)", "outcome": "inactive"}, {"compound": "O=c1c2c([N+](=O)[O-])cc([N+](=O)[O-])cc2sn1-c1ccc(Br)cc1", "outcome": "inactive"}, {"compound": "O=[N+]([O-])c1ccc2nc(SCc3cn4cc(Cl)ccc4n3)[nH]c2c1", "outcome": "inactive"}, {"compound": "Cc1nc2ccc(Cl)cc2nc(C)/c1=N\\O", "outcome": "inactive"}, {"compound": "O=c1c2cc(Cl)ccc2nc(-c2ccccc2Cl)n1O", "outcome": "inactive"}, {"compound": "O=C(NNc1nc2ccccc2s1)c1ccc(F)cc1", "outcome": "inactive"}, {"compound": "CC(C)CCC1=NN(C(=O)c2ccco2)C(O)(C(F)(F)F)C1", "note": "(stereo unspecified)", "outcome": "inactive"}, {"compound": "CCOC(=O)C1(CC2CCCCO2)CCN(Cc2nccn2-c2ccc(OC)cc2)CC1", "note": "(stereo unspecified)", "outcome": "inactive"}, {"compound": "NNC(=O)COc1cccc(Oc2ccccc2)c1", "outcome": "inactive"}, {"compound": "CCCCNS(=O)(=O)c1ccc(OCC(=O)OC)cc1", "outcome": "inactive"}, {"compound": "C=CCOC(=O)c1ccc(-n2cnc(C)n2)nc1", "outcome": "inactive"}, {"compound": "COC(=O)c1ccc(OCC(=O)c2cccc(OC)c2)cc1", "outcome": "inactive"}, {"compound": "CCn1cc(/C=N\\NC(=O)c2ccc(F)cc2)cn1", "outcome": "inactive"}, {"compound": "O=C(c1cc(F)ccc1F)C1CCCN(Cc2ccc3nonc3c2)C1", "note": "(stereo unspecified)", "outcome": "inactive"}, {"compound": "Cc1ccc(NC(=S)C2=C(O)c3sccc3N(C)S2(=O)=O)cc1", "outcome": "inactive"}, {"compound": "COc1ccc(CC(=O)Nc2nccs2)cc1OC", "outcome": "inactive"}, {"compound": "N#Cc1ccsc1NC(=O)c1ccc(Cl)c([N+](=O)[O-])c1", "outcome": "inactive"}, {"compound": "O=C(Nc1sc2c(c1C(=O)O)CCCCC2)c1ccccc1F", "outcome": "inactive"}]}]}
